In PubChem BioAssay:
Unmarked numbers belong to inactive results. How the calls were made is not given here.

Assay: inhibitors of hydroxyurea-induced Chk1 phosphorylation, primary screen, imaging, HeLa, phospho-Chk1 nuclear intensity (AID 1187); further: test concentration not given here
Settings: hydroxyurea-induced phospho-Chk1 immunofluorescence imaging, higher = more signal

| SMILES | z-score |
| --- | --- |
| CN(C)CCCNC(=O)[C@@H]1c2ccccc2C(=O)N(Cc2ccccc2)[C@H]1c1ccc(CO)cc1 | 0.372 |
| COc1ccc([Si](C)(C)[C@H]2[C@H](CC(=O)N3CCC[C@H]3CO)O[C@@]3(C(=O)N(Cc4cccc(N5C(=O)COc6ccccc65)c4)c4ccccc43)[C@@H]2C)cc1 | 0.728 |
| C=CC[C@]1(C(=O)NCc2ccccc2)N=C(c2ccc(OCCCO)cc2)O[C@H]1c1ccccc1 | 0.896 |
| COC(=O)[C@@]1(Cc2ccc(F)cc2)[C@H]2c3cc(C(=O)N(C)C)n(Cc4ccc(OC)c(OC)c4)c3C[C@H]2CN1C(=O)c1ccccc1 | 0.753 |
| O=C(CS)NCCCCCNC(=O)[C@H]1C[C@H]2C(=O)N3CCC[C@H]3C(=O)N2[C@H]1c1cccc(OCCO)c1 | -0.281 |
| Cn1cccc1C(O)C1C=CC2C(=O)NC(=O)C2N1Nc1ccccn1 (configuration not stated) | -0.431 |
| O=C1O[C@@H](c2ccccc2)[C@@H](c2ccccc2)N2[C@@H](c3ccc(OCCO)cc3)[C@]3(C(=O)Nc4ccccc43)[C@@H](C(=O)N3CCN(c4ncccn4)CC3)[C@H]12 | 0.644 |
| COC(=O)c1c(CC[C@@H](CO)NC(=O)N[C@H](Cc2ccccc2)Cn2cc(-c3ccccc3N)nn2)oc(C(C)=O)c1C(=O)OC | 0.189 |
| COC(=O)[C@@H]1N=C(c2ccc(OCCCO)cc2)O[C@@H]1c1ccccc1N=[N+]=[N-] | -0.269 |
| CCOC(=O)C1=CC[C@H]2C(=O)N(CC)C(=O)[C@@H]12 | -0.0238 |
| C=C(/C(=C/C[C@H](OC(C)=O)c1ccc(OCCO)cc1)c1cnc2ccccc2c1)C(C)C | -0.38 |
| N#Cc1ccc(NN2C(C(O)c3cc(C(F)(F)F)cc(C(F)(F)F)c3)C=CC3C(=O)N(c4ccccc4)C(=O)C32)cc1 (configuration not stated) | -0.0521 |
| COCCOC(=O)N1C(=O)[C@@]2(c3cc(C#CCNC(N)=O)ccc31)[C@H](c1ccccc1OCCO)N1[C@H](c3ccccc3)[C@H](c3ccccc3)OC(=O)[C@H]1[C@@H]2C(=O)N1CCN(c2ncccn2)CC1 | -0.438 |
| CC(C)[Si]1(C(C)C)O[C@@H](c2ccccc2)c2cc(C3CC3)nc(-c3ccccc3)c21 | -0.694 |
| COc1ccc([Si](C)(C)[C@@H]2[C@@H](CC(=O)N3CCC[C@H]3CO)O[C@]3(C(=O)N(Cc4cccc(N5CCC5=O)c4)c4ccccc43)[C@H]2C)cc1 | 0.535 |
| CN(C)c1ccc(C(O)C2C=CC3C(=O)N(c4ccccc4)C(=O)C3N2Nc2ccccc2F)cc1 (configuration not stated) | -0.817 |
| CCCCCN1CC=CC23O[C@@H]4C=CCOC(=O)[C@@H]4[C@H]2C(=O)N(CCCCCCO)[C@@H]3C1=O (some centres not stated) | 0.0434 |
| CC(C)(C)OC(=O)CC[C@]1(C(N)=O)COC(c2ccc(OCCCO)cc2)=N1 | 0.572 |
| CC(C)(C)OC(=O)CC[C@]1(C(=O)NCc2ccccc2)N=C(c2ccc(OCCCO)cc2)O[C@H]1c1ccccc1 | -0.062 |
| COc1ccc(CCNC(=O)[C@@H]2c3ccccc3C(=O)N(c3ccc(C)cn3)[C@H]2c2ccc(CO)cc2)cc1 | 0.259 |
| CC1CC/C=C\[C@H]2OC34C=CCN(Cn5nnc6ccccc65)C(=O)[C@H]3N(CCO)C(=O)[C@@H]4C2C(=O)O1 (some centres not stated) | -0.173 |
| C[N+](C)(C)CCCCCCNC(=O)[C@@H]1C[C@@H]2C(=O)N3CCC[C@H]3C(=O)N2[C@@H]1c1cccc(OCCO)c1 | -0.0252 |
| CN1C(=O)[C@@]2(CCC(=O)OC(C)(C)C)N=C(c3ccc(OCCCO)cc3)O[C@H]2c2ccccc21 | -0.261 |
| COCC1=C2[C@@H](CCc3ccccc3)OB(O)C[C@@H]2n2c(=O)n(-c3ccccc3)c(=O)n2C1 | -0.295 |
| CCCCC(=C=CC[C@H](O)c1ccccc1OCCO)C[C@H](O)COCc1ccccc1 | 0.18 |
| COCCOC(=O)N1C(=O)[C@@]2(c3cc(C#CCNC(N)=O)ccc31)[C@H](c1ccc(O)cc1)N1[C@H](c3ccccc3)[C@H](c3ccccc3)OC(=O)[C@H]1[C@@H]2C(=O)N1CCCCCCC1 | 0.452 |
| CC(C)NC(=O)[C@@H]1c2ccccc2C(=O)N(CC23CC4CC(CC(C4)C2)C3)[C@H]1c1ccc(CO)cc1 | -0.0146 |
